The structures appear in SMILES notation. Records with an inconclusive call do not appear. A call without a number means that no potency is given here. The source made the active and inactive calls. Unless noted, the call rests on the fitted dose curve.

In experiment [1] the target is Acetylcholinesterase (Homo sapiens) (UniProt P22303). The experiment can be described thus: Acetylcholinesterase (AChE) small molecule antagonists: enzyme-based qHTS assay (AID 1347397). Further: nearly all actives have a fitted effect of over 55% in size. The conditions noted are these: Potency: AChE enzyme activity inhibition; outcome: AChE enzyme activity inhibition. The gist of the method:
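Recombinant human AChE (50 mU/mL) preincubated with compound 30 min at room temperature; acetylthiocholine plus DTNB then added, and thiocholine formation read colorimetrically after 10 min at room temperature. DMSO served as vehicle control.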
On the technique in general: qHTS replaces the single test concentration by a dilution series.

The target is the same in experiment [2]. The experiment can be described thus: Acetylcholinesterase (AChE) small molecule antagonists: enzyme-based qHTS assay with human liver microsomes (AID 1347399). Further: nearly all actives have a fitted effect of over 60% in size. The conditions noted are these: Potency: qHTS inhibition; outcome: qHTS inhibition. The method, boiled down: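 Recombinant human AChE (50 mU/mL in the enzyme mix) and human liver microsomes (0.25 mg/mL final) were preincubated with compound and NADPH (0.25 mg/mL final) for 30 min at 37 C. Acetylthiocholine/DTNB was then added; thiocholine was read colorimetrically after 10 min at room temperature.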

For experiment [3] the target is unchanged. Kind of experiment: Acetylcholinesterase (AChE) small molecule antagonists: fluorescence cell-based qHTS assay (AID 1347398). Further: nearly all actives have a fitted effect of over 50% in size. Further: potency means the concentration at half of the fitted maximal effect. The conditions noted are these: Potency: AChE activity; outcome: AChE activity. The method, boiled down:
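SH-SY5Y cells (2000/well), attached overnight, incubated with compound 30 min at 37 C. Acetylthiocholine plus Thiolite Green then added for 40 min at room temperature. Thiocholine fluorescence (Ex/Em 490/520 nm) reports cellular AChE activity.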

The nature of experiment [4]: qHTS assay for small molecule agonists of the p53 signaling pathway (AID 651631). Further: nearly all actives have a fitted effect of over 15% in size. The method, boiled down: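 HCT-116 cells carrying a stable p53 response element–beta-lactamase reporter were plated, rested 5 h at 37 °C, then exposed to compound in DMSO for 16 h at 37 °C; reporter activity was read as FRET substrate fluorescence after 2 h at room temperature.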
A further experiment has as its target Aromatase (Homo sapiens) (UniProt P11511). Kind of experiment: qHTS assay to identify aromatase inhibitors (AID 743083; active means well fitted inhibition curve with a large enough effect in the repeat runs; further: series mostly up to about 70 µM; nearly all actives have a fitted effect of over 55% in size).

Chain of Acetylcholinesterase (Homo sapiens) (P22303 whole entry, looked up): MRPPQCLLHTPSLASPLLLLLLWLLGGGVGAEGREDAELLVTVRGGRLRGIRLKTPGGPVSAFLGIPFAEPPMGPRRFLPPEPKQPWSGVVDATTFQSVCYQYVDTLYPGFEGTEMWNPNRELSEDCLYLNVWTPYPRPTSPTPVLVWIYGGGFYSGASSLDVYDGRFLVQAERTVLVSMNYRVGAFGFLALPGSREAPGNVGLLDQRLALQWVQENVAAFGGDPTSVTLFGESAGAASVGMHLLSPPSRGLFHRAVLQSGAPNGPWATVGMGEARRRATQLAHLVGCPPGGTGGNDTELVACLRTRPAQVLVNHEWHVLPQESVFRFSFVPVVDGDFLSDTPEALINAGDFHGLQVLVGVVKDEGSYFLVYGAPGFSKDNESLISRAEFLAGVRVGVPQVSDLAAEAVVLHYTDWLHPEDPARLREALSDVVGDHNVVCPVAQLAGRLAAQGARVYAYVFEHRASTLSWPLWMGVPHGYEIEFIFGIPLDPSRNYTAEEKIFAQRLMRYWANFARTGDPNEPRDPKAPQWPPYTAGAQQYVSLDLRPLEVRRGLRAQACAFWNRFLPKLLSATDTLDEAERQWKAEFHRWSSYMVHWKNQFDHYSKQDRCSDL
Chain of Aromatase (Homo sapiens) (P11511 whole entry, looked up): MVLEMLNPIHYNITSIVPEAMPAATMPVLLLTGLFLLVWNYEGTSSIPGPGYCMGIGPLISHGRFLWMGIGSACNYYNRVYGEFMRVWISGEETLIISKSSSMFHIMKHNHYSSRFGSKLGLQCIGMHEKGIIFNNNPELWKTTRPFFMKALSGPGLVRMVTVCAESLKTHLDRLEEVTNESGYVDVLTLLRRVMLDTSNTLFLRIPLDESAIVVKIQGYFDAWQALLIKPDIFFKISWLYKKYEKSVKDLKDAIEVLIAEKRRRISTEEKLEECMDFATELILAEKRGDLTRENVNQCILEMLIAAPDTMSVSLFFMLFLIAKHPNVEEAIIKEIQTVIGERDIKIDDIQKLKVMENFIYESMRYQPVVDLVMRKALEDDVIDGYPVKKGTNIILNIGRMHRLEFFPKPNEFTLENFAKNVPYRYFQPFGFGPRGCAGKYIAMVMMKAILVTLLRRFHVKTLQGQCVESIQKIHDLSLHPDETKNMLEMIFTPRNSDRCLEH

On to `CCCCCCCCC(C)=O`, for which the Potency entry in experiment [1] and in experiment [2] was “inactive” in each case.
`CN1CCN2c3ccccc3Cc3ccccc3C2C1` (stereo not given): the Potency result in experiment [1] and in experiment [2] was “inactive” in each case.
As for `C=CCSCC1Nc2cc(Cl)c(S(N)(=O)=O)cc2S(=O)(=O)N1` (stereo not given), the Potency result in experiment [1] and in experiment [2] was “inactive” in each case.
As for `N#C/C(=C1\SCC(c2ccccc2Cl)S1)n1ccnc1` (stereo not given), the Potency result in experiment [1] and in experiment [2] was “inactive” each time.
On to `O=C1C=CC(=O)N1`, for which the Potency result in experiment [1] and in experiment [2] was “inactive” each time.
Regarding `Oc1ccc(C(O)CNCCCCCCNCC(O)c2ccc(O)c(O)c2)cc1O` (stereo not given), the Potency result in experiment [1] and in experiment [2] was “inactive” in each case.
In the case of `CC(C)C(=O)Nc1cccc(C2CN3CCSC3=N2)c1` (stereo not given), the Potency entry in experiment [1] and in experiment [2] was “inactive” each time.
Consider `O=C(O)c1c2ccccc2cc2ccccc12`, for which the Potency result in experiment [1] and in experiment [2] was “inactive” each time.
Take `CCN(CC)CCNC(=O)c1ccc(NC(C)=O)cc1`: the Potency result in experiment [1] and in experiment [2] was “inactive” in each case.
For the molecule `NC(=O)C(c1ccccc1)(c1ccccc1)[C@@H]1CCN(CCc2ccc3c(c2)CCO3)C1`, the Potency entry in experiment [1] and in experiment [2] was “inactive” in each case.
Take `COc1ccnc2c1CCCCC2S(=O)c1nc2ccccc2[nH]1` (stereo not given): the Potency result in experiment [1] and in experiment [2] was “inactive” throughout.
Turning to `CCCCN(CCCC)CCCOC(=O)c1ccc(N)cc1`, the Potency result in experiment [1] and in experiment [2] was “inactive” throughout.
Regarding `O=C1CCN(c2ccccc2)N1`, the Potency entry in experiment [1] and in experiment [2] was “inactive” each time.
As for `CCC1=C[C@@H]2CN(C1)Cc1c([nH]c3ccccc13)[C@@](C(=O)OC)(c1cc3c(cc1OC)N(C)[C@H]1[C@@](O)(C(=O)OC)[C@H](OC(C)=O)[C@]4(CC)C=CCN5CC[C@]31[C@@H]54)C2`, the Potency entry in experiment [1] and in experiment [2] was “inactive” in each case.
Take `NC(N)=N/N=C/c1c(Cl)cccc1Cl`: the Potency entry in experiment [1] and in experiment [2] was “inactive” in each case.
Consider `CCN(CC)CCNC(=O)c1cc(Cl)c(N)cc1OC`, for which the Potency result in experiment [1] and in experiment [2] was “inactive” throughout.
Consider `c1ccc2c(CC3=NCCN3)cccc2c1`, for which the Potency entry in experiment [1] and in experiment [2] was “inactive” in each case.
As for `O=C1NC2CCCCN2C12CCN(CCCN1c3ccccc3CCc3ccc(Cl)cc31)CC2` (stereo not given), the Potency result in experiment [1] and in experiment [2] was “inactive” each time.
In the case of `C/C=C1/C(=O)C[C@H]2[C@@H]3CCC4=CC(=O)CC[C@]4(C)[C@H]3CC[C@]12C`, the Potency result in experiment [1] and in experiment [2] was “inactive” in each case.
Turning to `Cc1c(C)n(CCN(C)C)c2ccc(C(=O)OCCN(C)C)cc12`, the Potency entry in experiment [1] and in experiment [2] was “inactive” in each case.
For `O=C(c1ccc(F)cc1)C1CCN(CCn2c(=O)[nH]c3ccccc3c2=O)CC1`, the Potency entry in experiment [1] and in experiment [2] was “inactive” in each case.
On to `CCCCCCC[N+](CC)(CC)CCCCc1ccc(Cl)cc1`, for which the Potency result in experiment [1] and in experiment [2] was “inactive” in each case.
For `CC(C)CC(O)Cc1ccccc1` (stereo not given), the Potency entry in experiment [1] and in experiment [2] was “inactive” each time.
In the case of `Cc1nc2n(c(=O)c1CCN1CCC(c3noc4cc(F)ccc34)CC1)CCCC2`, the Potency result in experiment [1] and in experiment [2] was “inactive” in each case.
Turning to `CCN(CC)CCNc1ccc(CNC=O)c2sc3ccc(OC)cc3c(=O)c12`, the Potency in experiment [3] is 39.9 µM (active). In addition, the Potency result in experiment [2] was “inactive”.
For the molecule `Nc1ncnc2c1ncn2CCOCP(=O)(O)O`, the Potency result (in experiment [4]; with Aromatase (Homo sapiens)) was “inactive” throughout.
Regarding `CN[C@H]1CC[C@@H](c2ccc(Cl)c(Cl)c2)c2ccc(S(N)(=O)=O)cc21`, the Potency in experiment [3] is 35.6 µM (active). Besides, the Potency entry in experiment [2] was “inactive”.
`O=[N+]([O-])O[C@@H]1CO[C@H]2[C@@H]1OC[C@@H]2O`: the Potency result with Aromatase (Homo sapiens) was “inactive”.
In the case of `Cc1ccc(CCn2c3c(c4cc(Cl)ccc42)CN(C)CC3)cn1`, in experiment [3], the Potency was 19.5 µM (active). In addition, in experiment [2], the Potency entry is “inactive”.
For the molecule `CC(=O)N[C@@H](CC(C)C)C(=O)O`, the Potency result in experiment [3] and in experiment [2] was “inactive” each time.
In the case of `CCN(CC)CCNC(=O)c1cc(Br)c(N)cc1OC`, the Potency result in experiment [2] was “inactive”.

Values taken from PubChem BioAssay (Tox21).
